# Measured values reported in ChEMBL document CHEMBL3988442, “University of Dundee, Small-Polar-MMV Screening Library” (2021).
# Out of some 48,000 compounds screened, about 13,000 (27%) showed an effect of 50% or more. The list shows a part of the results.
# System: Wolbachia pipientis
# Test: Anti-Wolbachia Cell-Based Screen
# Assay type: functional
# Design: scale not given: in the data most compounds retested in dose-response had high values
# Conditions: 5 µM
row,SMILES,Percent Effect
1,Cc1cc(C(F)(F)F)nc(C2CCN(C(=O)CO)CC2)n1,124.3%
2,CC(C)CN1CCc2[nH]nc(C(=O)N3CCCC3)c2C1.O=C(O)C(F)(F)F,26.25%
3,CC(C)CCC(C)NC(=O)c1ccc(OCC(N)=O)cc1 (configuration not stated),-5.752%
4,COCCC(=O)N(C)Cc1nc(C(F)(F)F)cs1,98.57%
5,N#Cc1nccnc1NC1CCN(c2ccccc2OC(F)F)C1 (configuration not stated),9.423%
6,Cc1ccc(CNC(=O)CN2CCN(CCO)CC2)s1,0.0165%
7,CC(=O)N1Cc2nc(C(=O)NCCc3cccnc3)oc2C1,-18.72%
8,Fc1ccc(CN2CCC(c3n[nH]c4nccnc34)CC2)cc1F,-10.9%
9,O=C(Nc1ccc(-c2csnn2)cc1)N1CCN2CCCCC2C1 (configuration not stated),5.858%
10,CC(C)CCN(c1cn[nH]c1)S(=O)(=O)c1cccc(C#N)c1,-0.3515%
11,CCCn1cc(NC(=O)c2cccc(CN3CC[C@H](O)C3)c2)nn1,12.98%
12,O=C(Nc1ccccc1)N1CCn2nnc(COc3cccnc3)c2C1.O=C(O)C(F)(F)F,-20.87%
13,COc1ccc(-c2noc([C@@H]3C[C@H](NC(=O)NC(C)C)CN3C)n2)cc1,2.003%
14,CC(C)N1CCC(Cc2cc(-c3cccc(C(=O)O)c3)ncn2)C1 (configuration not stated),-6.349%
15,CN(C)[C@H]1CCN(c2ccnc(C(=O)NCc3ccco3)c2)C1,-12.58%
16,O=C1CN(C(=O)c2cc(-c3ccco3)nc3c(Cl)cccc23)CCN1,-11.35%
17,CN(C)C(=O)COCC1CN(Cc2cccs2)Cc2ncn(C)c21.O=C(O)C(F)(F)F.O=C(O)C(F)(F)F (configuration not stated),100.2%
18,O=C1NCCO[C@H]2CN(C(=O)CCc3ccc(Cl)cc3)CC[C@@H]12,1.273%
19,Cn1cccc1C1CCCN1C(=O)NCCCn1cccn1 (configuration not stated),-1.835%
20,Cc1ccc(C(=O)NCC(O)CN2CCCC2=O)cc1Cl (configuration not stated),2.235%
21,CC(C(=O)N1CCN(c2ccccc2Cl)CC1)n1cncn1 (configuration not stated),9.073%
22,CNC(=O)c1ccc(CN2CCN(C3=NCC(C)(C)S3)CC2)cc1,129.2%
23,COc1ccc(-c2noc(Cn3cc(C)cn3)n2)c(OC)c1OC,-1.893%

row,SMILES,Percent Effect
1,Cc1cc(C2CCCN2C(=O)CN2CCc3ccccc32)on1 (configuration not stated),-2.751%
2,CN(CCN1CCOCC1)C(=O)CCc1ccc(C(F)(F)F)cc1,-5.006%
3,Cc1noc(C)c1CN1CCO[C@H]2CN(Cc3cccc(F)c3)C[C@H]21.O=C(O)C(F)(F)F.O=C(O)C(F)(F)F,84.77%
4,COc1cc(CN(C)C(=O)NCc2ccccn2)ccc1SC,-14.77%
5,Cc1ccc(CN2C[C@@H]3COC[C@@H](NS(C)(=O)=O)[C@@H]3C2)o1.O=C(O)C(F)(F)F,-14.86%
6,COc1cccc(CN2CCN(Cc3ccc4nonc4c3)CC2=O)c1,-14.94%
7,O=C(NC[C@H]1OC[C@@H](NCc2ccccc2F)[C@@H]1O)Nc1ccccc1,-9.055%
8,Cc1cc(C(=O)N2CCN(C(=O)CC(C)C)[C@@H]3CS(=O)(=O)C[C@@H]32)no1,-7.208%
9,CCc1nc(C2CCCN(c3ncccn3)C2)no1 (configuration not stated),22.68%
10,O=C1CN(C(=O)c2cccc(C(F)(F)F)c2)CC(O)CN1CC1CC1 (configuration not stated),100.3%
11,CN(C)C(=O)N1CC2(CCNCC2)c2cc(Cl)ccc21.Cl,-23.53%
12,CCN(Cc1nc2c(cnn2C)c(=O)[nH]1)c1cc(C)ccc1C,-12.64%
13,OCC1CCN(c2ccc(NCc3ccsc3)nc2)CC1,-9.25%
14,O=C(O)C(F)(F)F.O=c1cc(CNS(=O)(=O)C2CC2)nc2n1CCCN(CC1CC1)C2,107%
15,Cc1noc([C@@H]2C[C@H](NC(=O)Nc3cccc(F)c3)CN2C)n1,-4.092%
16,COc1ccc(CC(=O)N2CCC(c3n[nH]c(C4CC4)n3)CC2)cc1,-2.488%
17,Cl.c1ccc(-c2ccc(C3CNCCO3)nc2)cc1 (configuration not stated),-0.3347%
18,N#CC1(NC(=O)c2nccc3ccccc23)CCC1,2.644%
19,CN(C)CCN1Cc2ncn(C)c2C(COCC(=O)N(C)C)C1 (configuration not stated),87.7%
20,Cc1ccc(NC2CCN(C(=O)C(C)n3cncn3)CC2)nn1 (configuration not stated),101.5%
21,Cc1cc(C)nc(N2CCOC(C)(C(=O)N(C)C)C2)n1 (configuration not stated),205.4%
22,Cc1nn(C)c2cnn(CC(=O)NCCc3ccccc3)c12,-4.573%
23,CC(C)CNC(=O)Nc1ccc(CN2CCOC2=O)cc1,-13.36%

row,SMILES,Percent Effect
1,COCCN(CCOC)C(=O)c1ccc(Cn2nc(C)cc2C)cc1,-2.502%
2,Cn1cc(CNCCC(=O)NCc2ccccc2)c(-c2cccnc2)n1,-3.655%
3,CCS(=O)(=O)N1CCc2ccc(NC(=O)Nc3ccccc3)cc21,185.4%
4,CCC1CN(C(=O)COc2ccc(C)nc2)CCO1 (configuration not stated),-3.761%
5,CCCNC(=O)c1ccc(-c2ccco2)[nH]c1=O,7.034%
6,CCN(CC(=O)NC)S(=O)(=O)c1cnc2c(c1)c(C)nn2C,-1.026%
7,Cc1ccnc(NCCSc2nccn2C)n1,-1.785%
8,O=C(CSc1nccc(-c2ccc3c(c2)OCO3)n1)N1CCOCC1,110.7%
9,CCc1noc(C2CCCCN2C(=O)c2nnc3ccccc3n2)n1 (configuration not stated),13%
10,O=C(O)C(F)(F)F.c1cnc(N2CCO[C@H]3[C@H](OCC4CC4)CC[C@@H]32)nc1,118.2%
11,COCCNC(=O)NCCc1cccc(OC)c1O,-1.079%
12,Cc1cc(N2CCN(C(=O)Cc3ccc4c(c3)OCO4)CC2)cc(C)n1,-8.837%
13,c1csc(-c2noc(CN3CCc4cncnc4C3)n2)c1,93.12%
14,CNc1cccc(CC2COCCN(C(=O)c3cnn(C)c3)C2)n1 (configuration not stated),151.8%
15,Cc1nc(NC2CCCC2)cc(C2CCN2C(=O)c2cccnc2)n1 (configuration not stated),-5.726%
16,Cc1ccc2nc(C(=O)N3C[C@@H](C(=O)O)[C@H](c4ccccc4)C3)cn2c1,107.2%
17,Cc1cc(C)n(CC(=O)N(C)Cc2csc(-c3cccs3)n2)c(=O)n1,-2.174%
18,CC(NC(=O)CCCOc1cccc(F)c1)c1ccncc1 (configuration not stated),-15.4%
19,CC(=O)Nc1ccc(OCc2noc(C(=O)N3CCCC3)n2)cc1,120.5%
20,Cc1cc2ccccc2n1CCC(=O)N1CCCCC1CCO (configuration not stated),-1.29%
21,CC(C)C(=O)N1CCC(n2nc(-c3ccco3)ccc2=O)CC1,101.9%
